# Source: PubChem BioAssay
# Several values for one entry are separate records, joined by “and”; a condition that tells them apart may be missing. Equal values may be shown once. Inconclusive results are not listed. Activity calls are given as the source filed them.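 How the source made its calls, unless noted: active means GFP response, as percent of the DMSO control, above the screen-wide mean plus 3 SD, about 139; inconclusive means no response measured because the compound's own fluorescence interfered; inactive means the rest.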
# Assay: rapamycin-like changes in RPL19A-GFP expression – cell-based, S. cerevisiae, multiplex flow cytometry, primary screen (AID 1862; in the data active means percent of DMSO control GFP below about 86%;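 further: lower values mimic rapamycin by blocking the RPL19A rise seen in DMSO cells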)
# Details: S. cerevisiae RPL19A-GFP strain, flow cytometry fluorescence, 3 h; at 10 µM; stronger effect = lower value
row,Structure (SMILES),percent of DMSO control GFP
1,NS(=O)(=O)c1cc2c(cc1Cl)NC(C1C[C@H]3C=C[C@@H]1C3)NS2(=O)=O (stereo partly drawn),104% (inactive)
2,CC(=O)NC1C(OCc2ccccc2)OC(COC(C)=O)C(OC(C)=O)C1OC(C)=O (stereo not drawn),104% (inactive)
3,O=CNC1CCCc2c1[nH]c1ccc(Cl)cc21 (stereo not drawn),101% (inactive)
4,O=C(O)CP(=O)(O)O,97.2% (inactive)
5,Cc1cccc(Nc2ccccc2C(=O)O)c1C,99.5% (inactive)
6,CC1(C)CC(NCc2ccccc2)CCO1 (stereo not drawn),103% (inactive)
7,Cc1ccccc1C(=O)NCC(=O)O,103% (inactive)
8,CCOc1cc2c3c(c1)C(C)=CC(C)(C)N3C(=O)C2=O,95% (inactive)
9,O=C(N1CCCC1)C12CC3CC(C1)CC(C(=O)N1CCCC1)(C3)C2,99.5% (inactive)
10,O=C(NC(Nc1ccccn1)C(Cl)(Cl)Cl)c1ccccc1 (stereo not drawn),100% (inactive)
11,COc1cc(NC(=S)NC(=O)c2cccs2)ccc1NC(=O)C(C)C,99.7% (inactive)
12,COc1ccc(CCN(C)CCCC(C#N)(c2cc(OC)c(OC)c(OC)c2)C(C)C)cc1OC (stereo not drawn),100% (inactive)
13,O=C1C(Cc2c[nH]c3ccccc23)NC(=S)N1Cc1ccccc1 (stereo not drawn),108% (inactive)
14,CC(C)(C)C(=O)NC(=S)NNC(=O)c1ccncc1,98.2% (inactive)
15,CCOC(=O)N1CCN(Cc2nc(Cc3cccc(F)c3)no2)CC1,102% (inactive)
16,C[C@@H]1C[C@H](Nc2ccccc2)c2ccccc2N1C(=O)c1cccnc1,103% (inactive)
17,OC(CCN1CCCC1)(c1ccccc1)C1CCCCC1 (stereo not drawn),87.3% (inactive)
18,Cc1cc(Cl)cc2c1NC(=O)[C@]21[C@@H]2C(=O)N(Cc3ccccc3)C(=O)[C@@H]2[C@@H]2CCCN21,96.2% (inactive)
19,O=C(/C=C/c1ccco1)Nc1ccccc1C(=O)O,98.1% (inactive)
20,CC(C)c1ccc(/C=C/C(=O)O)cc1,96.3% (inactive)

row,Structure (SMILES),percent of DMSO control GFP
1,CCN(CC)CC(=O)Nc1c(C)cccc1C,106% (inactive) and 100% (inactive)
2,CC1=C(C)C(=O)C(CCCCC#CCCCC#CCO)=C(C)C1=O,99.3% (inactive)
3,COc1cc(C=NCC2OCCc3ccccc32)cc(OC)c1 (stereo not drawn),99% (inactive)
4,CN(C)CCCN1c2ccccc2CCc2ccccc21,99% (inactive)
5,COc1ccc2nc(S(=O)Cc3ncc(C)c(OC)c3C)[nH]c2c1 (stereo not drawn),107% (inactive)
6,COc1ccc(CNCCC2(C(C)C)CCOC(C)(C)C2)cc1 (stereo not drawn),99.2% (inactive)
7,COc1cccc(CN2C(=O)N(C(C)C)C(N(O)C(=O)NC(C)C)C2(C)C)c1OC (stereo not drawn),98.2% (inactive)
8,Cc1ccc(S(=O)(=O)N[C@@H](Cc2ccccc2)C(=O)CCl)cc1,99.2% (inactive)
9,COCCN(CCOC)Cc1c(C)[nH]c2c(C)c(C)ccc2c1=O,103% (inactive)
10,CCOC(=O)C(NC(=O)CCC(=O)Nc1ccc(S(N)(=O)=O)cc1)C(O)c1ccccc1 (stereo not drawn),96.5% (inactive)
11,Cc1ccccc1N1C(N)=NC(N)=NC1(C)C,102% (inactive)
12,CC1Cc2ccccc2N1NC(=O)c1ccc(Cl)c(S(N)(=O)=O)c1 (stereo not drawn),105% (inactive)
13,CC1=C(/C=C/C(C)=C/C=C/C(C)=C/C(=O)O)C(C)(C)CCC1,106% (inactive)
14,N/C(=N\OC(=O)/C=C/c1ccccc1)c1ccc(Br)cc1,103% (inactive)
15,CCOc1ccc(C(=O)C(C)=O)c(OCC)c1,101% (inactive)
16,COc1ccc(C=O)c(OC)c1,100% (inactive)
17,CC1=NN(c2ccccc2)C(=O)C1,108% (inactive)
18,COCC1CCCN(Cc2cn[nH]c2-c2cc3ccccc3o2)C1 (stereo not drawn),95.9% (inactive)
19,CC1(C)CC(=O)C(C2=NC(C)(C)Cc3ccccc32)=C(O)C1,103% (inactive)

# Assay: TOR pathway GLN3 branch reporter MEP2-GFP changes – S. cerevisiae, multiplex flow cytometry, primary screen (AID 1867);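 further: median GFP channel fluorescence of barcode-gated MEP2-GFP cells measured by flow cytometry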
# Details: S. cerevisiae MEP2-GFP strain, 3 h, at 10 µM, stronger effect = higher value, 100% means same as DMSO wells
row,Structure (SMILES),GFP response vs DMSO
1,NS(=O)(=O)c1cc2c(cc1Cl)NC(C1C[C@H]3C=C[C@@H]1C3)NS2(=O)=O (stereo partly drawn),106% (inactive)
2,CC(=O)NC1C(OCc2ccccc2)OC(COC(C)=O)C(OC(C)=O)C1OC(C)=O (stereo not drawn),104% (inactive)
3,O=CNC1CCCc2c1[nH]c1ccc(Cl)cc21 (stereo not drawn),96.2% (inactive)
4,O=C(O)CP(=O)(O)O,105% (inactive)
5,Cc1cccc(Nc2ccccc2C(=O)O)c1C,102% (inactive)
6,CC1(C)CC(NCc2ccccc2)CCO1 (stereo not drawn),97.6% (inactive)
7,Cc1ccccc1C(=O)NCC(=O)O,107% (inactive)
8,CCOc1cc2c3c(c1)C(C)=CC(C)(C)N3C(=O)C2=O,111% (inactive)
9,O=C(N1CCCC1)C12CC3CC(C1)CC(C(=O)N1CCCC1)(C3)C2,103% (inactive)
10,O=C(NC(Nc1ccccn1)C(Cl)(Cl)Cl)c1ccccc1 (stereo not drawn),102% (inactive)
11,COc1cc(NC(=S)NC(=O)c2cccs2)ccc1NC(=O)C(C)C,108% (inactive)
12,COc1ccc(CCN(C)CCCC(C#N)(c2cc(OC)c(OC)c(OC)c2)C(C)C)cc1OC (stereo not drawn),99.3% (inactive)
13,O=C1C(Cc2c[nH]c3ccccc23)NC(=S)N1Cc1ccccc1 (stereo not drawn),102% (inactive)
14,CC(C)(C)C(=O)NC(=S)NNC(=O)c1ccncc1,104% (inactive)
15,CCOC(=O)N1CCN(Cc2nc(Cc3cccc(F)c3)no2)CC1,105% (inactive)
16,C[C@@H]1C[C@H](Nc2ccccc2)c2ccccc2N1C(=O)c1cccnc1,103% (inactive)
17,OC(CCN1CCCC1)(c1ccccc1)C1CCCCC1 (stereo not drawn),134% (inactive)
18,Cc1cc(Cl)cc2c1NC(=O)[C@]21[C@@H]2C(=O)N(Cc3ccccc3)C(=O)[C@@H]2[C@@H]2CCCN21,95.7% (inactive)
19,O=C(/C=C/c1ccco1)Nc1ccccc1C(=O)O,105% (inactive)
20,CC(C)c1ccc(/C=C/C(=O)O)cc1,105% (inactive)

row,Structure (SMILES),GFP response vs DMSO
1,CCN(CC)CC(=O)Nc1c(C)cccc1C,109% (inactive) and 94.1% (inactive)
2,CC1=C(C)C(=O)C(CCCCC#CCCCC#CCO)=C(C)C1=O,99.6% (inactive)
3,COc1cc(C=NCC2OCCc3ccccc32)cc(OC)c1 (stereo not drawn),105% (inactive)
4,CN(C)CCCN1c2ccccc2CCc2ccccc21,103% (inactive)
5,COc1ccc2nc(S(=O)Cc3ncc(C)c(OC)c3C)[nH]c2c1 (stereo not drawn),105% (inactive)
6,COc1ccc(CNCCC2(C(C)C)CCOC(C)(C)C2)cc1 (stereo not drawn),107% (inactive)
7,COc1cccc(CN2C(=O)N(C(C)C)C(N(O)C(=O)NC(C)C)C2(C)C)c1OC (stereo not drawn),103% (inactive)
8,Cc1ccc(S(=O)(=O)N[C@@H](Cc2ccccc2)C(=O)CCl)cc1,91.8% (inactive)
9,COCCN(CCOC)Cc1c(C)[nH]c2c(C)c(C)ccc2c1=O,108% (inactive)
10,CCOC(=O)C(NC(=O)CCC(=O)Nc1ccc(S(N)(=O)=O)cc1)C(O)c1ccccc1 (stereo not drawn),103% (inactive)
11,Cc1ccccc1N1C(N)=NC(N)=NC1(C)C,103% (inactive)
12,CC1Cc2ccccc2N1NC(=O)c1ccc(Cl)c(S(N)(=O)=O)c1 (stereo not drawn),103% (inactive)
13,CC1=C(/C=C/C(C)=C/C=C/C(C)=C/C(=O)O)C(C)(C)CCC1,106% (inactive)
14,N/C(=N\OC(=O)/C=C/c1ccccc1)c1ccc(Br)cc1,106% (inactive)
15,CCOc1ccc(C(=O)C(C)=O)c(OCC)c1,99.7% (inactive)
16,COc1ccc(C=O)c(OC)c1,98.6% (inactive)
17,CC1=NN(c2ccccc2)C(=O)C1,106% (inactive)
18,COCC1CCCN(Cc2cn[nH]c2-c2cc3ccccc3o2)C1 (stereo not drawn),109% (inactive)
19,CC1(C)CC(=O)C(C2=NC(C)(C)Cc3ccccc32)=C(O)C1,100% (inactive)
